Our source for the activation and Potency values is PubChem BioAssay (NCATS).

The structures appear in SMILES notation. Where “and” joins values, the source holds several entries; their conditions need not be identical. Equal values may be shown once. Inconclusive results are not listed. Calls of active or inactive are those of the source. Calls come from the whole dose curve; as a rule, active = well fitted activation curve with a large enough effect in the signal ratio (not every such curve was filed as active); inconclusive = small, poorly fitted or top-dose-only effect, or a change in a side signal; inactive = flat fitted curve, though single readings scatter; the % refers to the signal ratio.
Potency is the fitted concentration of half-maximal effect.

The assay in a line: qHTS assay for small molecule activators of the p53 signaling pathway (AID 651743). For activation: series mostly up to about 92 µM; % of control where 0% means no effect. To be noted: HCT-116 p53RE-bla, beta-lactamase FRET ratio, 16 h; activation: active compounds read high. The text has this: National Center for Advancing Translational Sciences [NCATS] NIH Chemical Genomics Center [NCGC] U.S. Environmental Protection Agency [EPA] National Institutes of Environmental Health Sciences [NIEHS] National Toxicology Program [NTP] Assay Overview: p53, a tumor suppressor protein, is activated following cellular insult, including DNA damage and other cellular stresses. The activation of p53 regulates cell fate by inducing DNA repair, cell cycle arrest, apoptosis, or cellular senescence. The activation of p53, therefore, is a good indicator of DNA damage and other cellular stresses. The CellSensor p53RE-bla HCT-116 cell line (Invitrogen) contains a stably integrated beta-lactamase reporter gene under control of the p53 response elements. The activation of the report gene under culture conditions can be detected by fluorescence intensity. This cell line can be used to screen chemicals in a 1536-well plate format and to identify agonists that activate p53 signaling pathway.
Assay Protocol Summary: The p53RE-bla cells were dispensed at 4,000 cells/5 ul/well in 1536-well black wall/clear bottom plates using a Multidrop dispenser. After the assay plates were incubated at a 37 C/5% CO2 incubator for 5 hours, 23 nL of compounds dissolved in DMSO, positive controls or DMSO only was transferred to the assay plate by a pin tool. The plates were incubated at 37 C for 16 hours. After 1 uL of LiveBLAzer B/G FRET substrate was added using a Flying Reagent Dispenser, the plates were incubated at room temperature for 2 hours, and fluorescence intensity was measured by an Envision plate reader.
For `[Cu+2].[O-]c1cccc2cccnc12.[O-]c1cccc2cccnc12`, the activation is -8.29% (inactive).
Take `Cc1cc(Cl)ccc1O[C@H](C)C(=O)O`: the activation was -0.679% (inactive).
In the case of `C=C(C)C(=O)OCC(CC)CCCC` (stereo not given), the activation was -3.24% (inactive).
As for `Cc1cc(Cl)ccc1OC(C)C(=O)O` (stereo not given), the activation was -1.95% (inactive).
On to `CCNc1nc(NC(C)(C)C)nc(SC)n1`, for which the activation is 13.8% (inactive).
Still for that read-out and setting: as for `CCCCC(CC)C(=O)Cl` (stereo not given), the figure is -0.76% (inactive); as for `COC(C)(C)CCC[C@H](C)C/C=C/C(C)=C/C(=O)OC(C)C`, -4.16% (inactive).
On the same count and under the same terms, as for `Cc1ccc(O)cc1C`, the figure is -0.374% (inactive).
Turning to `CNC(=O)Oc1cc(C)cc(C(C)C)c1`, the activation is 6.05% (inactive).
Same read-out and setting: as for `Cn1cc(-c2ccccc2)c(=O)c(-c2cccc(C(F)(F)F)c2)c1`, the figure is -5.34% (inactive).
On the same count and under the same terms, as for `Cc1cnc(C2=NC(C)(C(C)C)C(=O)N2)c(C(=O)O)c1` (stereo not given), the figure is 0.249% (inactive) and -2.82% (inactive); as for `COC(=O)c1c(C(F)F)nc(C(F)(F)F)c(C2=NCCS2)c1CC(C)C`, 6.04% (inactive); as for `O=C(O)COc1ccc(Cl)cc1`, -0.56% (inactive).
Consider `Nc1ccc([N+](=O)[O-])cc1Cl`, for which the activation is -0.946% (inactive).
Still for that read-out and setting: with `CCNc1nc(Cl)nc(NC(C)(C)C#N)n1` the figure was -4.15% (inactive); with `Clc1ccc(C(c2ccc(Cl)cc2)C(Cl)Cl)cc1`, 6.6% (inactive).
Regarding `CCOc1nc(C(Cl)(Cl)Cl)ns1`, the activation is -0.297% (inactive).
Regarding `CCOP(=S)(OCC)SCSP(=S)(OCC)OCC`, the activation was -5.14% (inactive).
In the case of `COc1cccc(C(=O)NN(C(=O)c2cc(C)cc(C)c2)C(C)(C)C)c1C`, the activation was -3.69% (inactive).
Same read-out and setting: with `OC(Cn1cncn1)(c1ccc(F)cc1)c1ccccc1F` (stereo not given) the figure was 0.874% (inactive); with `Nc1ccccc1C(=O)OCCc1ccccc1`, -0.792% (inactive).
On the same count and under the same terms, with `O=P(O)(O)CN(CP(=O)(O)O)CP(=O)(O)O` the figure was -5.96% (inactive); with `CON(C)C(=O)Nc1ccc(Cl)c(Cl)c1`, 0.565% (inactive).
As to `CC(C)Oc1cc(-n2nc(C(C)(C)C)oc2=O)c(Cl)cc1Cl`, the activation was 0.204% (inactive).
As to `O=S1OC[C@@H]2[C@H](CO1)[C@@]1(Cl)C(Cl)=C(Cl)[C@]2(Cl)C1(Cl)Cl` (stereo not given in full), the activation was -3.81% (inactive) and -3.84% (inactive).
On to `N#CCNC(=O)c1cnccc1C(F)(F)F`, for which the activation is -2.69% (inactive).
Regarding `CN(C)c1ccc(C(=O)c2ccc(N(C)C)cc2)cc1`, the Potency is 3.98 µM (active).
For the compound `CC1COC(Cn2cncn2)(c2ccc(Oc3ccc(Cl)cc3)cc2Cl)O1` (stereo not given), the activation was 12.1% (inactive).
With `Cc1ccc(-c2c(Cl)nc(C#N)n2S(=O)(=O)N(C)C)cc1`, the Potency was 28.2 µM (active).
For `CNC(=S)S`, the activation was -4.42% (inactive).
Consider `COC(=O)c1sccc1S(=O)(=O)NC(=O)Nc1nc(C)nc(OC)n1`, for which the activation is -3.25% (inactive).
Turning to `COc1cc(OC)nc(Sc2cccc(Cl)c2C(=O)O)n1`, the activation is -0.496% (inactive).
On the same count and under the same terms, with `COC(=O)/C=C(\C)OP(=O)(OC)OC` the figure was -3.2% (inactive); with `CCN(CC)c1nc(C)cc(OP(=S)(OC)OC)n1`, 1.41% (inactive); with `CCOc1nc(F)cc2nc(S(=O)(=O)Nc3c(Cl)cccc3Cl)nn12`, 1.78% (inactive).
On the same count and under the same terms, as for `C/C(=N\NC(=O)Nc1cc(F)cc(F)c1)c1ncccc1C(=O)O`, the figure is -1.04% (inactive) and 1.35% (inactive).
`C/C=C(\C)C(=O)O[C@H]1C[C@@H](OC(C)=O)[C@@]2(C(=O)OC)CO[C@H]3[C@@H](O)[C@@](C)([C@]45O[C@@]4(C)[C@H]4C[C@@H]5O[C@@H]5OC=C[C@@]54O)[C@H]4[C@]1(CO[C@]4(O)C(=O)OC)[C@@H]32`: the activation is 6.01% (inactive).
In the case of `CCOP(=S)(OCC)SCn1c(=O)oc2cc(Cl)ccc21`, the activation was 2.68% (inactive).
As for `CCOc1cc(Oc2ccc(C(F)(F)F)cc2Cl)ccc1[N+](=O)[O-]`, the activation was 3.72% (inactive).
On to `CCOP(=O)(OCC)SCSP(=S)(OCC)OCC`, for which the activation was -1.69% (inactive).
